The whole screen tested about 310,000 compounds, of which about 14,000 (4.5%) showed an effect of 50% or more. The effect is printed as a negative number. This excerpt belongs to a sample that is enriched for strong results.
Each compound was assayed against human ether-à-go-go-related gene (hERG) potassium channel (human, UniProt Q12809) (assay: primary screen, population patch clamp on CHO cells stably expressing hERG; higher = less effect of the substance).
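Also: peak tail current of the secondary pulse compared with the same well before compound.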

Chain of human ether-à-go-go-related gene (hERG) potassium channel (Q12809 whole entry, looked up): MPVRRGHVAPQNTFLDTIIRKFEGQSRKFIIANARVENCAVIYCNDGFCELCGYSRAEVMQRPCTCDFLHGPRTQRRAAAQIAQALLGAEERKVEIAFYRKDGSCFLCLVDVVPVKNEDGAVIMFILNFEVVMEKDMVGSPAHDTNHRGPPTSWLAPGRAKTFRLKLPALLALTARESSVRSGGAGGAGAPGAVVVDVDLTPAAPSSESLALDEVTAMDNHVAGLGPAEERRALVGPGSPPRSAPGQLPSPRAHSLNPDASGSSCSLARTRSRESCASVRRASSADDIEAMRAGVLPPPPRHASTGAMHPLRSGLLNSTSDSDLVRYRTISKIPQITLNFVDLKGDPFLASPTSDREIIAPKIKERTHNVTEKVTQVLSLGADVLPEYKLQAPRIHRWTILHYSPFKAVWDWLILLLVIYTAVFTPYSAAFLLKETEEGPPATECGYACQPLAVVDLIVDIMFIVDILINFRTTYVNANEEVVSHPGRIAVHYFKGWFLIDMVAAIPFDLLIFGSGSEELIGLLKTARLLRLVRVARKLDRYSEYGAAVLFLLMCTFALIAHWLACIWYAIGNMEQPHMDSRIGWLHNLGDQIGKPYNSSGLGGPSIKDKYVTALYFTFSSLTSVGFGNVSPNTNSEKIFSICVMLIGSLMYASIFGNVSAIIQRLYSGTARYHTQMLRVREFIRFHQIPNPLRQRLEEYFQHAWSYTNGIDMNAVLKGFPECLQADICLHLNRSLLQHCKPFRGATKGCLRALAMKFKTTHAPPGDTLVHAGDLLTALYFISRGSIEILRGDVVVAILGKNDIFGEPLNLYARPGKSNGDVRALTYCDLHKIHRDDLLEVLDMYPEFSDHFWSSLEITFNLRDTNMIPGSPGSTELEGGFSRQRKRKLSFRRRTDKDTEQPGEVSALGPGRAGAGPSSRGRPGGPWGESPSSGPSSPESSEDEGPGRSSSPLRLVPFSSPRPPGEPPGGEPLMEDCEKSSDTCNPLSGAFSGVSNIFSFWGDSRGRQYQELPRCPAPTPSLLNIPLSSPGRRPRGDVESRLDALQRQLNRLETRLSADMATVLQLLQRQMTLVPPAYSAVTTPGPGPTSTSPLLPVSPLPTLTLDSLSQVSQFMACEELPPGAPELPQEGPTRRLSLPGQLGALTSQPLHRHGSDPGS

Row | SMILES | hERG current change (%, negative = inhibition) at 10uM [%]
1 | CC(OC(=O)c1ccc(Br)c(S(=O)(=O)N2CCOCC2)c1)C(=O)NC1CCCCC1C (stereo not drawn) | -49.9
2 | Cc1ccc2cc3cc(C(=O)NCCCN4CC(C)CC(C)C4)oc3nc2c1 (stereo not drawn) | -62.9
3 | C[C@@H]1CC=C[C@H]2[C@H]1C(=O)N(Cc1ccccc1)[C@H]2c1ccc2ccccc2c1 | 3.52
4 | COc1ccccc1NC(=O)CN(Cc1ccco1)C(=O)c1cncc(Br)c1 | -22.4
5 | CCOC(=O)CSc1nnc(-c2cccc(Cl)c2)n1CC | -3.47
6 | Cn1ncn2c(=O)c3c(nc12)-c1ccccc1CC31CCCC1 | 1.56
7 | O=C(c1ccco1)N1CCN(Cc2cc(=O)c(OCc3ccccc3F)co2)CC1 | -30.4
8 | CN=C1c2cc3c(Br)c(OC)ccc3n2CCN1C.Cl | -66.9
9 | CCN1CCN(CC(=O)NC2CCCCC2)C(=O)C1=O | 1.65
10 | COc1ccc(NC(=O)C(=O)NCCN2CCN(C(=O)C(c3ccccc3)c3ccccc3)CC2)cc1 | -20.8
11 | CCc1ccc(OCC(=O)Nc2cc(S(=O)(=O)CC)ccc2O)cc1 | -0.287
12 | COc1ccc(-c2nc(CN3CCC(c4ccccc4)CC3)c(C)o2)cc1OC | -37.7
13 | COC(=O)CSc1ncnc2c1sc1nc(-c3ccco3)c3c(c12)CC(C)(C)OC3 | 3.01
14 | O=C(c1ccc(F)cc1Cl)N1CCN(CCc2ccccc2)CC1 | -44
15 | CCc1cc(C(=O)c2ccc(OC)cc2)c(NC(=O)CN2CCCC2)s1 | -12.4
16 | Oc1ccc(Cl)cc1C1=NNC(c2cccs2)C1 (stereo not drawn) | 9.76
17 | O=C(CCC(=O)N(CC(=O)NC1CCCC1)Cc1ccccc1Cl)Nc1nccs1 | -16.1
18 | Cc1ccc(C(=O)Nc2ncc(Cc3ccc(F)cc3)s2)o1 | -2.85
19 | COC(=O)[C@H](C)NC(=O)NCc1ccccc1 | 1.58
20 | C=CCOc1ccc(CN(C)CC(O)COc2cccc3ccccc23)cc1 (stereo not drawn) | -23.2
21 | O=C(NCCNS(=O)(=O)c1ccccc1)c1ccc([N+](=O)[O-])cc1 | -12

Row | SMILES | hERG current change (%, negative = inhibition) at 10uM [%]
22 | Cc1ccc(N2CC(C(=O)N3CCC(C(=O)Nc4ccc(Br)cc4)CC3)CC2=O)cc1 (stereo not drawn) | -64.2
23 | Br.CN1C(c2ccc(F)cc2)=CS/C1=C(/C#N)c1nnc(N2CCOCC2)n1-c1ccccc1 | -23.8
24 | Cc1cccc(-n2cc(CN3CCN(Cc4nccn4C)CC3)c(-c3cccc(F)c3)n2)c1 | 2.98
25 | CCNC(=O)c1cc2c(=O)n3cccc(C)c3nc2n(Cc2ccc(C)cc2)c1=N | -88
26 | CCOCCCN(C(=O)c1snc(C(N)=O)c1N)C(C(=O)NCCC(C)C)c1ccc(F)cc1 (stereo not drawn) | -23.6
27 | CC(=O)Nc1ccc(S(=O)(=O)CCC(=O)O)cc1 | 17.5
28 | CC1CCN(C(=O)CCc2nnc(-c3ccccc3)o2)CC1 | -5.83
29 | CCOC(=O)CC(=O)Nc1ccc(Br)cc1C(=O)O | -11.3
30 | CC(C)(C)C(=O)N1CCN(c2ccc([N+](=O)[O-])c(NCC3CCCO3)c2)CC1 (stereo not drawn) | -20.8
31 | CC1CCN(C(=S)Nc2ccc3nc4n(c(=O)c3c2)CCCCC4)CC1 | -55.2
32 | COCC1CCN(C(=O)c2cc(COc3ccc(F)cc3F)on2)C1 (stereo not drawn) | -13.2
33 | O=C(NNC(=O)c1ccc(S(=O)(=O)N2CCOCC2)cc1)c1ccccc1 | 17.5
34 | O=C(CCOc1ccccc1)Nc1ccnn1C1CCN(Cc2ccccc2)CC1 | -50
35 | CCN(C(=O)CSc1nnnn1-c1ccccc1OC)C1CCS(=O)(=O)C1 (stereo not drawn) | 21.2
36 | O=c1[nH]c(=S)[nH]c(O)c1N=Nc1cccc(S(=O)(=O)N2CCOCC2)c1 | 9.03
37 | O=C(NCCC1=CCCCC1)c1c(O)nc2ccccn2c1=O | 0.215
38 | CCN(CC)CCCN1CC(O)=C(c2nc3ccccc3s2)C1=N | -34.2
39 | O=C(c1ccco1)N(Cc1cccc(Cl)c1)C1CCS(=O)(=O)C1 (stereo not drawn) | -59
40 | O=[N+]([O-])c1ccc(/C=N/N2CCN(Cc3ccccc3)CC2)cc1 | -56.3
41 | Cc1cccc(N2CCN(C(=O)c3ccc(CS(=O)Cc4cccc(Cl)c4)o3)CC2)c1C (stereo not drawn) | -13.5
42 | O=C(NC1CCCCC1)C(c1ccco1)N(C(=O)c1csnn1)c1cccc(Cl)c1 (stereo not drawn) | 4.93

Reference: PMC4336329 (PLoS ONE, 2015)
